Source: ChEMBL document CHEMBL3988442, “University of Dundee, Small-Polar-MMV Screening Library” (2021)
The campaign covered roughly 69,000 compounds. About 950 (1.4%) showed an effect of 50% or more. The sample holds strong results, similar compounds and a random draw of the others, so the mix is not that of the screen.

Test system: Mycobacterium tuberculosis
Assay: Cornell M. t heat shock assay; note: in the data most compounds retested in dose-response had high values
Format: functional, organism-based
Set-up: dose or concentration left out as unconfirmed

Compound	Percent Effect [%]
Cc1cc(C)n(C2CCN(Cc3nc4ccccc4n3C)CC2)n1	-15.39
CNC(=O)c1cn2cc(-c3ccccc3Cl)n(CC3CC3)c(=O)c2n1	12.71
CC(C)(C)[S+]([O-])CCNC(=O)c1csc(NC2CC2)n1 (centres undefined)	-16.11
CC(C1CCN(Cc2ccc(N(C)C)nc2)CC1)N1CCOCC1 (centres undefined)	-22.49
O=C1CCNc2ncc(-c3ccc(Cl)cc3)cc2CN1C1CC1	53.07
CC(=O)NC1CCN(c2cnc(C3CCNCC3)cn2)CC1.Cl	-24.22
CNC(=O)c1cc(C2CCCN2)n[nH]1.Cl (centres undefined)	10.86
Cc1c(NCc2ccccc2C#N)cccc1-n1cnnn1	16.44
c1ccc(-c2nc(SCc3nnc(C4CC4)o3)n[nH]2)nc1	78.14
COCCC(=O)N1CCC(c2cncc(Oc3cccnc3)n2)CC1	51.38
COc1cccc(CN2C[C@@H]3COC[C@]3(CN3CCOCC3)C2)c1.O=C(O)C(F)(F)F.O=C(O)C(F)(F)F	-20.77
Cl.Cn1cc(CN2CCN(CC3(c4ccccc4)CC3)CC2)cn1	-7.6
CN1C(=O)[C@H](OC(N)=O)[C@@H](C(=O)Nc2ccccc2)C12CCNCC2	31.45
COCC(=O)N1CCCCC1c1ccnc(Nc2ncc(C)s2)n1 (centres undefined)	-16.88
Cc1nc(C(=O)N[C@H]2COC[C@@H]2N2CCCCC2)cs1	-0.7621
Cn1nc(CN2CCCCC2)c2c1CN(C(=O)c1cccc(C#N)c1)C2.O=C(O)C(F)(F)F	-14.41
Cc1ccnc(NC(=O)c2[nH]nc(C(C)C)c2Br)c1	68.96
Cc1csc(Nc2cc(C3CCCCN3C)nc(C)n2)n1 (centres undefined)	-8.179
CN1CCCN(C(=O)c2ccnn2-c2ccc3ccccn23)CC1.O=C(O)C(F)(F)F	-45.73
CC(C)c1cc(NCC(O)c2ccccn2)n2nccc2n1 (centres undefined)	105.1
FC1(F)CCN(Cc2cccnc2)CC12CCN(c1ccccn1)C2.O=C(O)C(F)(F)F.O=C(O)C(F)(F)F.O=C(O)C(F)(F)F (centres undefined)	8.031
COCCCNC(=O)Cn1c(-c2cccc(Cl)c2)nc(C)cc1=O	10.79
CCC1=N[C@@]2(CC[C@@H]3CN(Cc4ccc(Cl)cc4)C[C@@H]32)C(=O)N1.O=C(O)C(F)(F)F	4.216
COCCN1C(=O)CC(N2CCN(c3ccc(OC)cc3)CC2)C1=O (centres undefined)	70.99
O=C(CCc1ccco1)Nc1cccc(S(=O)(=O)C(F)F)c1	70

Compound	Percent Effect [%]
Cc1ccc(CNC(CN2CCN(C)CC2)c2ccccc2)cc1C (centres undefined)	7.265
COc1cccc(CN2CC(O)CN(S(C)(=O)=O)CC2=O)c1OC (centres undefined)	29.18
O=C(Nc1ccc(N2CCCC2)nc1)N1CCc2ccccc2C1	58.68
Cc1ccc(C)c(CSc2nnc(C(N)Cc3ccccc3)o2)c1.Cl (centres undefined)	-13.89
O=S(=O)(NCCNc1cc(-n2cccc2)ncn1)c1cccs1	9.38
Cn1ccnc1CN1CCc2onc(COCC3CC3)c2C1.O=C(O)C(F)(F)F	34.07
Cc1cccc(CN2CC[C@H]3O[C@H](C(=O)Nc4cnccn4)CC[C@H]32)n1.O=C(O)C(F)(F)F.O=C(O)C(F)(F)F	-10.98
CN(Cc1cccc(F)c1)C(=O)CS(=O)(=O)Cc1c(Cl)cccc1Cl	25.49
c1cncc(-c2ccc3c(c2)CCC32CCNCC2)c1	88.51
Cc1ccc(C)c(-n2cc(CN3CC[C@@H](O)C3)c(-c3ccccc3)n2)c1	85.17
CCN1CCN(CCCNC(=O)c2cc3ccc(C)cc3nc2C)CC1	-11.33
Cc1[nH]/c(=N/C(=O)Cn2nc(N3CCOCC3)ccc2=O)sc1C	-6.271
O=C(O)C(F)(F)F.O=C(c1ccco1)N1CC[C@@H]2O[C@@H](COCCN3CCCC3)CC[C@@H]21	-12.96
CC(C)Cn1cc(C(=O)NC2CCS(=O)(=O)C2)c2ccccc2c1=O (centres undefined)	1.323
c1ncn(CC2CCCN2Cc2cn3ccsc3n2)n1 (centres undefined)	-23.29
O=C(O)C(F)(F)F.O=C(c1ccc(F)cc1)N1C[C@@H]2CCN(c3cccnc3)C[C@@H]2C1	-7.242
CSc1ccc(C(=O)N2CC(=O)N(Cc3cccs3)CC(O)C2)cc1 (centres undefined)	29.81
CN1CCN(CC2CN(CC3CC3)Cc3nccn3C2)CC1.O=C(O)C(F)(F)F.O=C(O)C(F)(F)F.O=C(O)C(F)(F)F (centres undefined)	-11.65
O=C(O)C(F)(F)F.O=C(O)C(F)(F)F.O=C1CC[C@H]2[C@H](CCN2Cc2ccccn2)N1CC1CCOCC1	-34.7
O=C(O)C(F)(F)F.O=C(O)C(F)(F)F.O=C1CO[C@@H]2CN(Cc3nccs3)C[C@H]2N1Cc1ccncc1	-20.96
Cc1cnn(CC2CCCN2CC(=O)NC2CCOCC2)c1 (centres undefined)	-0.7823
CCO[C@@H]1CC[C@H]2[C@H]1OCCN2Cc1ccoc1.O=C(O)C(F)(F)F	1.857
CCCn1cc(NC(=O)c2cccc(CN3CC[C@H](O)C3)c2)nn1	18.76
Cc1ccc(C(=O)N2CCC3(CC2)CC(c2cnn(C)c2)CO3)cn1.O=C(O)C(F)(F)F (centres undefined)	-3.038
